Reference: PubChem BioAssay (NCATS)
Unmarked numbers belong to inactive results. Records with an inconclusive call do not appear. Entries that show only a call come without a potency. Activity calls are given as the source filed them. Unless noted, calls follow the shape of the dose curve; as a rule, active = well fitted curve in the direction sought with a large enough effect; inconclusive = small, poorly fitted or top-dose-only effect, or another doubt; inactive = no such curve, though single readings can be large; an effect the other way counts as inactive or inconclusive.

Assays:
[1] = biological target: Lysosomal acid glucosylceramidase (Homo sapiens) (UniProt P04062); test: Glucocerebrosidase-p2 (AID 348; in the data active = potency below about 10 µM; also: potency is read from the fitted curve at half-maximal effect); conditions: purified GBA, blue fluorogenic substrate, 40 min
Summary of the method: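 Normal human glucocerebrosidase (0.2 nM) with blue fluorogenic substrate (80 uM final) in citrate/phosphate pH 5.9 with 10mM sodium taurocholate, 0.01% tween-20; 40 min RT, NaOH/glycine stop; fluorescence Ex 365/Em 440; AC50 from a titration from 0.6 nM upwards.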

[2] = biological target: Cytochrome P450 1A2 (Homo sapiens) (UniProt P05177); test: p450-cyp1a2 (AID 410; calls by dose curve; also: potency is read from the fitted curve at half-maximal effect); conditions: recombinant CYP1A2, luciferin-ME demethylation, luminescence; series mostly up to 57 µM
Summary of the method: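 Luminescent demethylation readout: Luciferin-ME (100uM, equal to Km) turned over by 20nM CYP1A2 for 60 min at room temperature after NADPH regeneration addition, following 10 min compound preincubation. Normalization used 57 uM furafylline as full inhibition.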

[3] = Stat Signaling Pathway (AID 446; active = well fitted curve in either direction with a large enough effect, not every such curve was filed as active;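 also: ME-180 cervical cancer cells given 40 pM IL-6 alongside compound; SIE-controlled beta-lactamase reporter measured as 460/530 nm FRET emission ratio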); conditions: ME-180 SIE beta-lactamase reporter, IL-6 stimulated, 5 h; at 7.69 µM (top of the series) unless noted
Summary of the method: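 Overnight-plated ME-180 cells bearing a STAT Inducible Element beta-lactamase reporter; 5 h co-exposure to compound and 40 pM IL-6; values normalized to 300 pM IL-6 and 125 nM JAK inhibitor controls.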

[4] = biological target: Glucocorticoid receptor (Homo sapiens) (UniProt P04150); test: GR-GFP Redistribution (AID 450;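 active = compounds whose dose series gives a full or clear partial fitted curve of increased nuclear translocation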; also: potency is read from the fitted curve at half-maximal effect); conditions: U2OS GR-GFP nuclear translocation, laser cytometry, 2 h
[5] = biological target: Glucocorticoid receptor (Homo sapiens) (UniProt P04150); test: GR-EFC Redistribution (AID 451; calls by dose curve; also: potency is read from the fitted curve at half-maximal effect); conditions: CHO-K1 GR-EFC translocation, beta-gal luminescence, 2 h
Summary of the method: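 Translocation of GR-ED fusion to nuclear EA restores b-gal, read by luminescence after 1 h room-temperature detection. Engineered CHO-K1 biosensor cells, 1,000/well, exposed 2 h at 37 C to titrations up to 46 uM final.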

[6] = biological target: Mitogen-activated protein kinase 10 (Mus musculus) (UniProt Q61831); test: JNK3 AlphaScreen Assay (AID 530; active = well fitted curve in either direction with a large enough effect, not every such curve was filed as active;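 also: kinase came from lysate of stimulated human HepG2 cells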; also: potency is read from the fitted curve at half-maximal effect;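 as to activity change, negative = inhibition: signal reports phosphorylation of biotinylated GST-cJun 1-79 at Ser73 with 10 µM ATP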); conditions: JNK3 lysate, c-Jun phosphorylation; series mostly up to 57.1 µM
Summary of the method: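 qHTS titrations with 15 min compound pre-incubation before adding ATP (10 uM final). Read-out: AlphaScreen of Ser73-phosphorylated biotin-GST-cJun using HepG2 lysate JNK3 activated by IL-1β and TNFα.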

[7] = biological target: 3',5'-cyclic-AMP phosphodiesterase 4B (Homo sapiens) (UniProt Q07343); test: qHTS Assay for Inhibitors of PDE-IV (AID 607; active = well fitted activation curve with a large enough effect in the main read-out, with a control signal flat, not every such curve was filed as active); conditions: HEK293 ACTOne CNG channel cells, membrane potential fluorescence; series mostly up to 22.9 µM
Summary of the method: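 Live HEK293 cells with a modified cyclic nucleotide-gated (CNG) channel report intracellular cAMP via membrane-potential dye fluorescence (ex 535/em 590 nm). Endogenous PDE-IV was targeted. Compounds were tested at up to 22.9 uM final; RO 20-1724 100 uM served as control.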

[8] = biological target: Cytochrome P450 3A4 (Homo sapiens) (UniProt P08684); test: qHTS Assay for Activators of Cytochrome P450 3A4 (AID 885); conditions: recombinant CYP3A4, Luciferin-PPXE luminescence, 60 min; series mostly up to 57.1 µM; also: nearly all actives have a fitted effect of over 65% in size
Summary of the method: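 Using 20nM recombinant human CYP3A4 in potassium phosphate (200mM), substrate Luciferin-PPXE at 25uM, luminescent luciferin detection followed a 60-min RT NADPH reaction; data scaled to 57 uM ketoconazole.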

[9] = biological target: Dual specificity protein kinase CLK4 (Homo sapiens) (UniProt Q9HAZ1); test: qHTS Assay for Inhibitors of CDC-like Kinase 4 (Kinase-Glo Assay) (AID 1770); conditions: recombinant Clk4, Kinase-Glo ATP depletion luminescence; series mostly up to 66.7 µM; also: nearly all actives have a fitted effect of over 65% in size; also: potency is read from the fitted curve at half-maximal effect
Summary of the method: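 25 nM Clk4 with 100 uM RS repeat peptide and 1 uM ATP (final) in Tris pH7.5, 10 mM MgCl2, 4.5 h at room temperature. Remaining ATP measured by Kinase-Glo luciferase luminescence.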

[10] = biological target: Dual specificity protein kinase CLK4 (Homo sapiens) (UniProt Q9HAZ1); test: qHTS Assay for Inhibitors of CDC-like Kinase 4 (ADP-Glo Assay) (AID 1771); conditions: recombinant CLK4, ADP-Glo luminescence; series mostly up to 80 µM; also: nearly all actives have a fitted effect of over 70% in size; also: potency is read from the fitted curve at half-maximal effect
Summary of the method: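 ADP production was read by ADP-Glo luminescence after residual ATP depletion, following 1 h room-temperature reaction of 25 nM Clk4, 1 uM ATP and 100 uM RS peptide with MgCl2, EGTA, DTT and Triton X-100.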

[11] = biological target: Dual specificity protein kinase CLK4 (Homo sapiens) (UniProt Q9HAZ1); test: qHTS Assay for Inhibitors of CDC-like Kinase 4 (ADP-FP Assay) (AID 1795); conditions: Transcreener ADP fluorescence polarization; series mostly up to 50 µM; also: nearly all actives have a fitted effect of over 60% in size; also: potency is read from the fitted curve at half-maximal effect;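 as to activity change, negative = inhibition: recombinant human CLK4 phosphorylating RS repeat peptide at 1 µM ATP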
Summary of the method: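 Recombinant Clk4 (6.25 nM) phosphorylated 100 uM RS repeat peptide with 1 uM ATP in 25 mM Tris pH 7.5, 10 mM MgCl2, 0.5 mM EGTA, 2.5 mM DTT, 0.01% Triton X-100 for 1 h. ADP was detected by Transcreener ADP2 competitive fluorescence polarization after 30 min at room temperature.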

[12] = biological target: Ubiquitin carboxyl-terminal hydrolase 1 (Homo sapiens) (UniProt O94782); test: Inhibitors of USP1/UAF1: Pilot qHTS (AID 504865); conditions: purified USP1/UAF1, Ub-rhodamine cleavage fluorescence; series mostly up to 54.9 µM;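 also: rhodamine fluorescence freed from ubiquitin-rhodamine substrate followed over time; top concentration of the series differs between compounds; nearly all actives have a fitted effect of over 35% in size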
Summary of the method: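 USP1/UAF1 complex at 1 nM preincubated 15 min at room temperature with compound, then Ub-Rho substrate added at 150 nM final. Fluorescence (480/540 nm) read kinetically in 50 mM HEPES pH 7.8, 0.5 mM EDTA, 1 mM TCEP, 0.1 mg/ml BSA, 0.01% Tween-20.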

[13] = Primary qHTS for small molecule stabilizers of the endoplasmic reticulum resident proteome: Secreted ER Calcium Modulated Protein (SERCaMP) assay (AID 1508630); conditions: SH-SY5Y GLuc-SERCaMP (Gaussia luciferase released on ER calcium loss) secretion, thapsigargin, luminescence; series mostly up to 38.4 µM
Summary of the method: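 The SH-SY5Y reporter protocol was run at 3 concentrations up to 38.3 uM (primary) or 11 concentrations (follow-up): 16 h compound, 100 nM thapsigargin for 4 h, then extracellular luciferase luminescence.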

[14] = biological target: Cytochrome P450 2D6 (Homo sapiens) (UniProt P10635); test: qHTS Assay for Inhibitors and Substrates of Cytochrome P450 2D6 (AID 891); conditions: recombinant CYP2D6, luciferin-ME EGE luminescence; series mostly up to 57.1 µM; also: potency is read from the fitted curve at half-maximal effect; nearly all actives have a fitted effect of over 60% in size
Summary of the method: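 Luminescent read-out of luciferin formed by 5 nM human CYP2D6 demethylating 30 uM Luciferin-ME EGE (Km level) over 60 min at room temperature after NADPH regeneration addition. Data normalized to full inhibition by 1.43 uM quinidine.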

[15] = NFAT Signaling Pathway (AID 444; active = well fitted curve in either direction with a large enough effect, not every such curve was filed as active;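 also: carbachol stimulus at about its EC50 of 1 µM final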); conditions: Jurkat NFAT-bla M1, carbachol, beta-lactamase ratio, 5 h; at 7.69 µM (top of the series) unless noted
Summary of the method: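 Read-out: CCF4 FRET ratio (460 nm/530 nm) after 1 h RT dye loading, used for %activity and AC50 from titration series. Cells: Jurkat NFAT-β-lactamase/M1 line, treated with compound plus 1 uM carbachol for 5 h, 37 °C.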

[16] = AP1 Signaling Pathway (AID 357; active = well fitted curve in either direction with a large enough effect, not every such curve was filed as active;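 also: ME-180 reporter cells stimulated with EGF at its EC50 level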); conditions: ME-180 AP-1-bla reporter, EGF-induced, beta-lactamase ratio, 5 h; at 7.69 µM (top of the series) unless noted
Summary of the method: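 Titration-series screen for positive or negative modulators of EC50 EGF-induced signaling in ME-180 cells carrying an AP-1-driven beta-lactamase reporter. After 5 hours at 37 degrees Celsius, CCF4 460nm/530nm emission ratio gave %Activity; AC50 values derived.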

[17] = qHTS Assay for Identification of Small Molecule Agonists for Hypoxia Response Element Signaling Pathway (AID 914; active = well fitted activation curve with a large enough effect in the signal ratio, with a control signal flat, not every such curve was filed as active; the % refers to the signal ratio; also: potency is read from the fitted curve at half-maximal effect); conditions: ME-180 (cervical carcinoma) HRE-bla reporter, beta-lactamase ratio, CoCl2, 17 h; activation: active compounds read high
Summary of the method: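 AC50 values come from titration-series %Activity, taken as the 460/530nm ratio of CCF4 fluorescence (excitation 405nm). CellSensor HRE-bla ME-180 cells were treated 17 hours at 37 C with compound plus an EC50 level of CoCl2.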

Chain of Glucocorticoid receptor (Homo sapiens) (P04150 whole entry, looked up, the tested form may be a part): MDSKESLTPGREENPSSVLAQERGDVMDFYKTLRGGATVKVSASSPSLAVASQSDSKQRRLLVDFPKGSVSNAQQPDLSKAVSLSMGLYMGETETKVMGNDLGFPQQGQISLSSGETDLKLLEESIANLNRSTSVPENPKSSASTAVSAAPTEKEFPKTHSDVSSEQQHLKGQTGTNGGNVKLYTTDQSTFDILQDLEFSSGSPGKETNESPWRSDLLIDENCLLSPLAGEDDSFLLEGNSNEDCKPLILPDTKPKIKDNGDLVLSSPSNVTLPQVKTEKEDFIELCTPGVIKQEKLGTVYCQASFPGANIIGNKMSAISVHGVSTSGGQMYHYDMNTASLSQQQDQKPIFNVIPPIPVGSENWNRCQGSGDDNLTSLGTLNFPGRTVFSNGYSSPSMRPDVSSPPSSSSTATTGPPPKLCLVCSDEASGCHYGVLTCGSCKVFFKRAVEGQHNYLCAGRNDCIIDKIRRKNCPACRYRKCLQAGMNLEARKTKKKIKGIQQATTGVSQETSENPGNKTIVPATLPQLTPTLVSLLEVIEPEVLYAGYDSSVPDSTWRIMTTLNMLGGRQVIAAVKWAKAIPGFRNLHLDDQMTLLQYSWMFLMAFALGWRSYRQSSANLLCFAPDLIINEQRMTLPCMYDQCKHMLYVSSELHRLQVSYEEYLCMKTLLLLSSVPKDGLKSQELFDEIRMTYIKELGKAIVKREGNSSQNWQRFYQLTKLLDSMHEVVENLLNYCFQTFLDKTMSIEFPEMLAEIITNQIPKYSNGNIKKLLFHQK
Chain of Cytochrome P450 1A2 (Homo sapiens) (P05177 whole entry, looked up): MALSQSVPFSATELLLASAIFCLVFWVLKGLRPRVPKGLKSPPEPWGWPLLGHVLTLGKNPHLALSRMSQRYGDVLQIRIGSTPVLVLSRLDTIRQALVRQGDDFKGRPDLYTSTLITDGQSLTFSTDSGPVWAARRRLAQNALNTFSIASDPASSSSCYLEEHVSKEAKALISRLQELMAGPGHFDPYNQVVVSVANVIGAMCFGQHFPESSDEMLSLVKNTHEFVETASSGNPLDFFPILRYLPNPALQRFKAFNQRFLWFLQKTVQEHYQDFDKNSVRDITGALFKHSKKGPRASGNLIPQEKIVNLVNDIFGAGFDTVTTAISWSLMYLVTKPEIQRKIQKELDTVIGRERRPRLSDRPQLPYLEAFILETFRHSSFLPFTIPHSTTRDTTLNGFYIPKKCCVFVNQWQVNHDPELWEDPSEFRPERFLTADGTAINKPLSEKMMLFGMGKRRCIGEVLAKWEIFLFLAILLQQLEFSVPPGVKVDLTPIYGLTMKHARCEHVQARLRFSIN
Chain of Dual specificity protein kinase CLK4 (Homo sapiens) (Q9HAZ1 whole entry, looked up): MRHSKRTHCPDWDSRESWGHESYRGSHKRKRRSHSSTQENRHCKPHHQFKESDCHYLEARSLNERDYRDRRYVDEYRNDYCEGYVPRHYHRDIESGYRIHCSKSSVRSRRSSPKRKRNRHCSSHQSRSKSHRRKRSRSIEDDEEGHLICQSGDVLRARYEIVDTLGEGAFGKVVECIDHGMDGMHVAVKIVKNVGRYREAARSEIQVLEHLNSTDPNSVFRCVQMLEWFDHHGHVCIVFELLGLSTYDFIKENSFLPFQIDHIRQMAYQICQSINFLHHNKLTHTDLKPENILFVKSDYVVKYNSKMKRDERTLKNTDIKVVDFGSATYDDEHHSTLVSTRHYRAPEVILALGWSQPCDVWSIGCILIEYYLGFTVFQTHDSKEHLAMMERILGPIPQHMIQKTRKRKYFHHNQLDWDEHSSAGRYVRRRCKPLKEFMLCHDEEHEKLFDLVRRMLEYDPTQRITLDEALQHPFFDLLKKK
Chain of Lysosomal acid glucosylceramidase (Homo sapiens) (P04062 whole entry, looked up): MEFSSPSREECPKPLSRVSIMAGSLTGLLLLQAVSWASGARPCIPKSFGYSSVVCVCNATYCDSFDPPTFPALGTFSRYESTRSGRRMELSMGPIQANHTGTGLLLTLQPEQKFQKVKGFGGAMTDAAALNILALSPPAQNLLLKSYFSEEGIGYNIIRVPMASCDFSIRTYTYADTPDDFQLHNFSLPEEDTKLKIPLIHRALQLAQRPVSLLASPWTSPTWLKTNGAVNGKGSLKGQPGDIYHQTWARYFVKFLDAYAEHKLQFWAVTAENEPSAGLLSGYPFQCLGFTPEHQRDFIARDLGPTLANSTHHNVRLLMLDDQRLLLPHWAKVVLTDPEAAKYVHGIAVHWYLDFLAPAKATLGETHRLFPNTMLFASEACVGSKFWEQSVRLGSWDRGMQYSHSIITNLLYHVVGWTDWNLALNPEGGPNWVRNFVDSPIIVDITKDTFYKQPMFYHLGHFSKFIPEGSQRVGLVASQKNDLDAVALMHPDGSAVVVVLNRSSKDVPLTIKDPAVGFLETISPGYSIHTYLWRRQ
Chain of 3',5'-cyclic-AMP phosphodiesterase 4B (Homo sapiens) (Q07343 whole entry, looked up): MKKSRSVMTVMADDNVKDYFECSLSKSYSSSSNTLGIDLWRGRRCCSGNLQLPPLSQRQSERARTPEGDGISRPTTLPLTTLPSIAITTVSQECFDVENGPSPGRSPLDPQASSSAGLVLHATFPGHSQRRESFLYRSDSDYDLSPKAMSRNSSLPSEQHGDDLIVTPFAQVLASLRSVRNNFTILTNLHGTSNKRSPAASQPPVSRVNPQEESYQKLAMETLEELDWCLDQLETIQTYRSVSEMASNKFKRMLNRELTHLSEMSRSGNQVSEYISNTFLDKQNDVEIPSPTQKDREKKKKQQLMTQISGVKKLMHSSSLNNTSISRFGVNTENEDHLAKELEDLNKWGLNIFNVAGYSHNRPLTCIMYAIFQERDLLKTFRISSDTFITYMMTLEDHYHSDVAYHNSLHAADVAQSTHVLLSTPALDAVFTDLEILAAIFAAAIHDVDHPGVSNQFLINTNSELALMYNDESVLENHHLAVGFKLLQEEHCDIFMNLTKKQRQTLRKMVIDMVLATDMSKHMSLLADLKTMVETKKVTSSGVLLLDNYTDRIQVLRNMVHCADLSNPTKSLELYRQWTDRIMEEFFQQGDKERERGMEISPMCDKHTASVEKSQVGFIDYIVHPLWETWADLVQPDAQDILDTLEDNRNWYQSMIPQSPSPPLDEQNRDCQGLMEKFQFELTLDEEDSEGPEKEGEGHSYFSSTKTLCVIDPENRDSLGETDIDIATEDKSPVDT
Chain of Ubiquitin carboxyl-terminal hydrolase 1 (Homo sapiens) (O94782 whole entry, looked up): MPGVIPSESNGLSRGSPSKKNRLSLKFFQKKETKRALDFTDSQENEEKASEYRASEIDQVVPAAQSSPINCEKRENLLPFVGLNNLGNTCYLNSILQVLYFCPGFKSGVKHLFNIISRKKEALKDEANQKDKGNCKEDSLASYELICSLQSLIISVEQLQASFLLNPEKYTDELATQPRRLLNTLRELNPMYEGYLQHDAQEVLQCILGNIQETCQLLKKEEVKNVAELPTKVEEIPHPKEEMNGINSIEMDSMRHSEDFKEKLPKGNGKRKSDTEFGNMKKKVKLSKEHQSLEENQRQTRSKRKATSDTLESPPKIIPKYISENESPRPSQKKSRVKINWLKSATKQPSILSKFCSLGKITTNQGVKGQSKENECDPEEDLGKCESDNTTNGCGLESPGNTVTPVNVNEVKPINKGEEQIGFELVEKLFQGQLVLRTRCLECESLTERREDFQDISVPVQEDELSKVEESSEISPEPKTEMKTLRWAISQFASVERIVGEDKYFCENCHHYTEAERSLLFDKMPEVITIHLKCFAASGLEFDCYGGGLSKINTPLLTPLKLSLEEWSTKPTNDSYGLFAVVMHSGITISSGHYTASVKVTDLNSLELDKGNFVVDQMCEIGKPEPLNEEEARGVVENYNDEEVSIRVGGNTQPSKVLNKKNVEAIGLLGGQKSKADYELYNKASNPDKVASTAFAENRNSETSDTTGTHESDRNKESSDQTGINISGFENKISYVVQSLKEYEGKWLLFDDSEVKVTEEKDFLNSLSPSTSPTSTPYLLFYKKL
Chain of Cytochrome P450 3A4 (Homo sapiens) (P08684 whole entry, looked up): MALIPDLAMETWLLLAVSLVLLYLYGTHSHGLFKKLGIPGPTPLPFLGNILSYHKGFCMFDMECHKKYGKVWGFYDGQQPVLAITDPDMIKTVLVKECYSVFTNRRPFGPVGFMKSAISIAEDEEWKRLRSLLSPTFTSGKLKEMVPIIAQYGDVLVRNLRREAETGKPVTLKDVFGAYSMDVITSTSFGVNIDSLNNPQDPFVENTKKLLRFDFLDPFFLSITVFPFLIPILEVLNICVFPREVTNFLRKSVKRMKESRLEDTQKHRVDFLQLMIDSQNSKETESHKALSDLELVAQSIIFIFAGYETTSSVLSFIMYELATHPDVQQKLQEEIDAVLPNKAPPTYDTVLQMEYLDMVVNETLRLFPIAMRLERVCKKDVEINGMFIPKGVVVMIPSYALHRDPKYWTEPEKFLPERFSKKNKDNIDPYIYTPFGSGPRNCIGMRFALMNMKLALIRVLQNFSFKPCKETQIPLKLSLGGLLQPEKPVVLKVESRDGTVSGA
Chain of Cytochrome P450 2D6 (Homo sapiens) (P10635 whole entry, looked up): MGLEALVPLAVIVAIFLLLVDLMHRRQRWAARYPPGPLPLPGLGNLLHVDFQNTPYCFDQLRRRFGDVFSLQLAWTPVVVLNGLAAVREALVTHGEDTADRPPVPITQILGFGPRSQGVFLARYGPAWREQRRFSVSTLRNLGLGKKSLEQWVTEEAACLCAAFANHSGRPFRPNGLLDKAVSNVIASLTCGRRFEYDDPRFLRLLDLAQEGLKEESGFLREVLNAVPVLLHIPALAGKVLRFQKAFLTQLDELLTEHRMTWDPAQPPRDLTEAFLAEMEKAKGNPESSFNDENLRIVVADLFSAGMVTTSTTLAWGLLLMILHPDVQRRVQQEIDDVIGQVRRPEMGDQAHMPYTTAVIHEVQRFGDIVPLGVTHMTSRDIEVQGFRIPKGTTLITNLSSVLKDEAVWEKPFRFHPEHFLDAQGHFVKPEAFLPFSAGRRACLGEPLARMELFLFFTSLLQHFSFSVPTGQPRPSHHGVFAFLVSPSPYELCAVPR

Structure (SMILES)	Potency [1] [µM]	Potency [2]	activity, negative = inhibition [3]	Potency [4] [µM]	Potency [5] [µM]	Potency [6]	Potency [7]	Potency [8]	Potency [9]	Potency [10]	Potency [11]	Potency [12]	outcome [13]	Potency [14]	activity change, negative = inhibition [15]	activity change, negative = inhibition [16] [%]	Potency [17]
COc1cccc(Cn2c(=O)c(-c3cccs3)nc3cnc(N4CCNCC4)nc32)c1	> 11.4	15.8 µM (active)	114% [activator] (active)	> 9.22	> 46	3.98 µM [activator] (active)	inactive	inactive	inactive	inactive	inactive	inactive	inactive				
CCNc1ncc2nc(-c3cc(F)cc(F)c3)c(=O)n(CCOC)c2n1	> 11.4	3.16 µM (active)		> 9.22	> 46	inactive		inactive	inactive	inactive	inactive	inactive	inactive	0.316 µM (active)			
c1nc(N2CCOCC2)c2cc(-c3ccoc3)ccc2n1	> 11.4		-19.4%	> 46	> 46	inactive			0.224 µM (active)	0.631 µM (active)	0.178 µM (active)	inactive	inactive		17.9%		
Cc1noc(C)c1-c1nc(N(C)Cc2ccco2)c2ccccc2n1	> 11.4		-25.7%	> 46	> 46		inactive		28.2 µM (active)	35.5 µM (active)	inactive	inactive	inactive			-1.42	
CCNc1ncc2nc(-c3ccc(Cl)cc3)c(=O)n(Cc3cccc(OC)c3)c2n1	> 11.4	inactive		> 9.22	> 46	inactive	inactive		inactive	inactive	inactive	inactive	inactive				0.316 µM (active)
Cn1cc(-c2nc3cnc(Oc4cccc(Cl)c4)nc3n(C3CC3)c2=O)c2ccccc21	> 11.4	12.6 µM (active)	9.54%	> 9.22	> 46	inactive			inactive	inactive	inactive	inactive	inactive		6.59%		
CN(C)c1ncc2nc(-c3ccc(F)cc3)c(=O)n(CCc3ccccc3)c2n1	> 11.4	2.51 µM (active)		> 9.22	> 46		inactive		inactive	inactive	inactive	inactive	inactive		162% [activator] (active)		
